# Screens: PubChem, National Center for Advancing Translational Sciences (NCATS)
# L3MBTL1 inh – L3MBTL1 (human) inhibition | Q9Y468 | AlphaScreen L3MBTL1–H3K9me1 peptide binding | Potency, µM (titrated, usually from 57.1 µM), for inactives: at the top dose activity, negative = inhibition, hits mostly inhibitors | 230,000 tested, 0.66% active | AID 485360; also: % is scaled to controls: 0 for no effect and ±100 for the full control effect; nearly all actives have a fitted effect of over 60% in size
#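 Read-out is AlphaScreen signal from streptavidin donor and nickel chelate acceptor beads (10 ug/mL final each) bridging L3MBTL1 (50 nM) and biotinylated K9-monomethylated H3(1-15) peptide (75 nM), after 30 min compound exposure at room temperature.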
# Sfp PPTase inh – inhibitors of Bacillus subtilis Sfp phosphopantetheinyl transferase; Potency, µM, for the others: largest response in the series, negative = inhibition, hits mostly inhibitors; Q9F4F7; Biochemical Sfp PPTase activity, qHTS; 310,000 tested, 3.5% active; AID 1490;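 also: the enzyme is Sfp with the accession as filed and its product quenches rhodamine fluorescence; 0% = enzyme reaction without inhibitor and -100% = no enzyme wells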
#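 Step 1, compound plus 15 nM Sfp-PPTase, 15 min, room temperature. Step 2, add rhodamine-CoA (5 uM) and BHQ-2-YbbR (12.5 uM). Step 3, read 525/598 nm fluorescence at 0 and 30 min.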
# BAZ2B block – BAZ2B (human) inhibition. AlphaScreen BAZ2B-H3K14Ac peptide displacement. Potency, µM (highest dose often 114 µM), inactives show at the top dose activity change, negative = inhibition, actives largely listed as inhibitors. Q9UIF8. AID 504333. 360,000 tested, 4.4% active; also: % is scaled to controls: 0 for no effect and ±100 for the full control effect; nearly all actives have a fitted effect of over 60% in size
#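 Inhibition is scored as reduced AlphaScreen emission. The BAZ2B/b-H3(5-23)K14Ac complex (50 nM each) in PBS pH 7.4, 0.01% Tween-20 meets compound (up to 110 uM) for 30 min at RT before bead addition.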
# JMJD2A Tudor – JMJD2A Tudor domain (human) inhibition; 390,000 tested, 4.4% active; Potency, µM (top dose mostly 114 µM), for inactives: at the top dose activity change, negative = inhibition, hits mostly inhibitors; AlphaScreen JMJD2A-Tudor / H3K4me3 peptide binding; also: % is scaled to controls: 0 for no effect and ±100 for the full control effect; nearly all actives have a fitted effect of over 50% in size
# G9a block – G9a (human) methyltransferase inhibition. Potency, µM (highest dose often 102 µM), for the others: at the top dose activity, negative = inhibition, most hits filed as inhibitors. G9a H3K9 monomethylation, AlphaScreen, 2 h. 350,000 tested, 8.8% active. Q96KQ7. AID 504332; also: % is scaled to controls: 0 for no effect and ±100 for the full control effect; nearly all actives have a fitted effect of over 75% in size
#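 AlphaScreen detection with an anti-monomethyl H3K9 antibody quantified product after a 2 h room-temperature reaction containing 500 nM biotinylated H3K9 peptide, 20 µM SAM and 20 nM enzyme, which had been preincubated 15 min with compound.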
# HP1b binding inh – blocks HP1-beta chromodomain binding to methylated histone tails; P83916; AlphaScreen HP1-beta / biotin-H3K9me3 peptide binding; Potency, µM (titrated, usually from 114 µM), for inactives: top-dose activity change, negative = inhibition, actives largely listed as inhibitors; 390,000 tested, 0.56% active; AID 540317; also: nearly all actives have a fitted effect of over 70% in size
#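 Compound inhibition of the preformed complex between 50 nM HP1-beta and 50 nM biotinylated H3K9me3 peptide was read by AlphaScreen. Buffer was PBS pH 7.4 with 0.01% Tween-20. Incubations ran 30 min at room temperature, with 10 ug/mL donor/acceptor beads.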
# Active calls of the source: *; ? = inconclusive; . = no result shown; ! = not confirmed by another sample; [ ] = remark or other dose. Shown are actives, neighbours in structure and some others; about 12% of the full set was active somewhere. Calls follow the shape of the dose curve; as a rule, active = well fitted curve in the direction sought with a large enough effect; inconclusive = small, poorly fitted or top-dose-only effect, or another doubt; inactive = no such curve, though single readings can be large; an effect the other way counts as inactive or inconclusive. Potency is read from the fitted curve at half-maximal effect.
SMILES,L3MBTL1 inh,Sfp PPTase inh,BAZ2B block,JMJD2A Tudor,G9a block,HP1b binding inh
O=[N+]([O-])c1ccc(Nc2ccccc2)cc1,50%,-2%,13%,-3%,14%[59 µM],53%
COC(=O)NC(=S)Nc1ccccc1NC(=S)NC(=O)OC,.,32µM*,.,-24%,.,5%
O=c1c2ccccc2nc(/C=C/c2cccnc2)n1Cc1ccccc1,6.3µM*,32µM*,10µM*,22µM*,.,?
COC(=O)c1ccc(N2C(=O)CC(N3CCC(O)(c4ccc(Br)cc4)CC3)C2=O)cc1 (stereo not drawn),.,7%,4%,-9%,11µM*,49%
CCCn1c(C)c(C(=O)c2ccc3ccccc3c2)c2ccccc21,.,.,.,.,-4%[59 µM],.
CCCCCCCCCCCCCC(=O)O[C@@H]1[C@@H](C)[C@@]2(O)[C@H](C=C(CO)C[C@]3(O)C(=O)C(C)=C[C@@H]23)[C@@H]2C(C)(C)C12OC(C)=O (stereo partly drawn),.,7%,.,.,9%[59 µM],.
O=C1CC2OCC=C3CN4CC[C@@]56c7ccccc7N1C5C2C3CC46 (stereo partly drawn),.,7%,.,.,-32%[2.33 µM],.
CCCCC[C@@H](/C=C/C=C\C/C=C\C/C=C\CCCC(=O)O)OO,.,11%,.,.,27%[59 µM],.
CC1=C(O)C(=O)[C@H]2O[C@@H]2C1=O,.,4µM*,.,.,.,.
O=C(CCN1CCOCC1)Nc1ccc(Br)cc1C(=O)c1ccccc1,-5%,-10%,-31%,-26%,35µM*,33%
NC(N)=NN=Cc1c(Cl)cccc1Cl,.,1%,.,.,10%[21.5 µM],.
COc1cc2c(cc1OC)-c1c(OC)c(OC)c(OC)c3ccnc(c13)C2=O,-6%,15%,28µM*,?,?,-1%
O=C(NC(=S)Nc1ccccc1N1CCCC1)c1ccccc1Br,.,18%,11µM*,.,10µM*,.
O=C1NC(=O)N(c2ccccc2)C(=O)/C1=C/c1ccc2c(c1)Cc1ccccc1-2,.,50µM*,.,.,6.3µM*,.
CC1CCC2C(C)C(=O)OC3OC4(C)CCC1C32OO4 (stereo not drawn),.,89µM*!,-1%,4%,16%[2.33 µM],40%
COc1ccccc1N1CCN(Cc2ccc3c(c2)OCO3)CC1,.,.,.,20µM*,.,?
CN1CCN(c2ccc(NC(=O)Oc3ccccc3)cc2)CC1,.,8%,-1%,-23%,3.5µM*,-1%
Oc1cn2c(n1)Nc1ccc(Cl)c(Cl)c1C2,.,6%,.,.,?,.
CC(=O)OC1CC[C@]2(C)C(CCC3C2CC[C@]2(C)C(C4=CC(=O)OC4)C(OC(C)=O)CC32O)C1 (stereo partly drawn),.,-9%,.,.,-1%[2.33 µM],.
CCn1cc(C(=O)O)c(=O)c2ccc(C)nc21,-1%,-10%,79µM*,-17%,8.9µM*!,6%
CCC(=NCCN1CCOCC1)c1c(O)n(C2CCCCC2)c(=O)[nH]c1=O,6%,0%,-5%,2%,35µM*,38%
COc1ccc(P2(=O)Nc3ccccc3N2)cc1,-12%,24%,3%[57.1 µM],-18%,?,6%
CCC(=NCCCN(CC)CC)c1c(O)n(C2CCCCC2)c(=O)[nH]c1=O,-3%,2%,-4%,-5%,56µM*,32%
CC(C)CN(CC(C)C)c1ccc(C=C2C(=O)NC(=S)NC2=O)cc1[N+](=O)[O-],?,20µM*,35µM*,35µM*,?,-84%
CCCCC/C=C\C=C\[C@H](CCCCCCCC(=O)O)OO,.,20%,.,.,7%[59 µM],.
